Here are results for eight compounds from PubChem BioAssay (NCI).

Holding throughout (test): NCI-60 one-dose screen, 48 h (100 = growth as untreated, 0 = no growth, -100 = all killed)
One assay relates to K-562 leukemia. Particulars: 10 µM unless noted.
For the next assay, the system named is MALME-3M melanoma. Particulars: 10 µM unless noted.
The test system of a further assay is MDA-MB-231 breast. Particulars: 10 µM unless noted.
The test system of a further assay is RXF 393 renal. Particulars: 10 µM unless noted.
The subject of a further assay is SF-268 CNS. Particulars: 10 µM unless noted.
In another assay the test system is SF-295 CNS. Particulars: 10 µM unless noted.
In the next assay the test system is SF-539 CNS. Particulars: 10 µM unless noted.
A further assay relates to UACC-257 melanoma. Particulars: 10 µM unless noted.
A further assay deals with M14 melanoma. Particulars: 10 µM unless noted.
The subject of a further assay is HCT-15 colon. Particulars: 10 µM unless noted.
A further assay concerns HT29 colon. Particulars: 10 µM unless noted.
Another assay relates to SNB-75 CNS. Particulars: 10 µM unless noted.
The subject of the next assay is SNB-19 CNS. Particulars: 10 µM unless noted.
The next assay concerns U251 CNS. Particulars: 10 µM unless noted.
A further assay has as its system PC-3 prostate. Particulars: 10 µM unless noted.
The subject of the next assay is SK-MEL-5 melanoma. Particulars: 10 µM unless noted.
The test system of another assay is UACC-62 melanoma. Particulars: 10 µM unless noted.
Another assay relates to LOX IMVI melanoma. Particulars: 10 µM unless noted.
For the next assay, the system named is SK-MEL-28 melanoma. Particulars: 10 µM.
The next assay concerns SK-MEL-2 melanoma. Particulars: 10 µM unless noted.

This is part of a sample that, as a whole, favours compounds with a hit. Of some 83,000 tested, about 20% had one in any assay.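 Growth was measured after 48 h exposure to one concentration of compound in 96-well plates. Values under 10 count as active.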 Unmarked numbers belong to inactive results. The source made the active and inactive calls.

Regarding `COc1ccc2sc3c(NCCCN)nc4ccccc4c3c(=O)c2c1`, the growth in the assay on K-562 leukemia is -56.9% (active); in the assay on MALME-3M melanoma, 94.2%; in the assay on MDA-MB-231 breast, 25.3%; in the assay on RXF 393 renal it was 49.5%; in the assay with SF-268 CNS, 57.6%; in the assay with SF-295 CNS, 94.5%. Also, the growth in the assay on SF-539 CNS was 74.1%; with UACC-257 melanoma it was 95.7%; with M14 melanoma it was 18.9%; with HCT-15 colon, -49% (active); in the assay on HT29 colon, -47.8% (active); in the assay on SNB-75 CNS, 48.3%. The growth was 69.6% in the assay with SNB-19 CNS; -58.1% (active) in the assay with U251 CNS; 48.8% in the assay with PC-3 prostate; 84.3% in the assay on SK-MEL-5 melanoma; 61% in the assay on UACC-62 melanoma; -87.2% (active) with LOX IMVI melanoma. In addition, the growth is 84.8% in the assay with SK-MEL-28 melanoma and 96.2% in the assay on SK-MEL-2 melanoma.

With `CCCCCCc1cc2cc(-c3csc(/C=C/c4ccccc4)n3)c(=O)oc2cc1O`, the growth with K-562 leukemia was -25.8% (active); with MALME-3M melanoma it was -79.9% (active); in the assay on MDA-MB-231 breast, -8.21% (active); in the assay with RXF 393 renal, -9.75% (active); in the assay with SF-268 CNS, 17%; in the assay on SF-295 CNS, -55% (active). The growth was -77.3% (active) in the assay on SF-539 CNS; -78.3% (active) in the assay on UACC-257 melanoma; -58.3% (active) in the assay with M14 melanoma; 18.9% with HCT-15 colon; -37.8% (active) in the assay with HT29 colon; 3.13% (active) in the assay on SNB-75 CNS. Also, the growth with SNB-19 CNS was 55.3%; in the assay with U251 CNS it was 0.326% (active); in the assay on PC-3 prostate it was 25.1%; with SK-MEL-5 melanoma, -93.6% (active); in the assay with UACC-62 melanoma it was -68.3% (active); in the assay on LOX IMVI melanoma it was -47.1% (active). Moreover, the growth in the assay on SK-MEL-28 melanoma is -96.1% (active); in the assay on SK-MEL-2 melanoma it was -71.5% (active).

In the case of `CN(C)CCNc1cc(-c2ccccc2)nc2ccccc12`, the growth in the assay on K-562 leukemia is 0.508% (active); in the assay on MALME-3M melanoma, -77.3% (active); with MDA-MB-231 breast, -33.7% (active); in the assay with RXF 393 renal, -91.1% (active); in the assay on SF-268 CNS, -53.3% (active); in the assay on SF-295 CNS it was -71.5% (active). Also, the growth is -74.4% (active) in the assay on SF-539 CNS; -74.5% (active) in the assay on UACC-257 melanoma; -20.4% (active) with M14 melanoma; 6.92% (active) in the assay on HCT-15 colon; -42.2% (active) in the assay with HT29 colon; -69.3% (active) with SNB-75 CNS. The growth with SNB-19 CNS is 54.2%; in the assay on U251 CNS it was -69% (active); in the assay with PC-3 prostate, -38.5% (active); in the assay on SK-MEL-5 melanoma it was -74.3% (active); in the assay with UACC-62 melanoma it was -75.9% (active); in the assay on LOX IMVI melanoma, -84% (active). Besides, the growth in the assay with SK-MEL-28 melanoma was -90.7% (active); in the assay on SK-MEL-2 melanoma, -45.2% (active).

Regarding `CC/C(=C(\CC)c1ccc(OCC[N+](C)(C)C)cc1)c1ccc(OC)cc1`, the growth in the assay on K-562 leukemia was 30.4%; in the assay with MALME-3M melanoma it was 68.3%; in the assay on MDA-MB-231 breast, 71.9%; in the assay with RXF 393 renal, 29%; in the assay on SF-268 CNS it was 61.2%; in the assay with SF-295 CNS it was 76.2%. In addition, the growth was 59.9% with SF-539 CNS; 39% in the assay on UACC-257 melanoma; 58.1% in the assay with M14 melanoma; 97.6% with HCT-15 colon; 39.5% in the assay with HT29 colon; 31.2% in the assay on SNB-75 CNS. For the same compound, the growth was 27.1% in the assay with SNB-19 CNS; 21.6% in the assay on U251 CNS; 41.6% with PC-3 prostate; 44.1% with SK-MEL-5 melanoma; 42.2% in the assay with UACC-62 melanoma; 73.2% with LOX IMVI melanoma. Further, the figures for the growth with SK-MEL-28 melanoma and in the assay on SK-MEL-2 melanoma were 76.7% and 98.8%, respectively.

In the case of `COc1cc2nc(-c3cnc(N(C)C)nc3)nc(NC3CCN(Cc4ccccc4)CC3)c2cc1OC`, the growth is -40.4% (active) in the assay with K-562 leukemia; -74.4% (active) with MALME-3M melanoma; -87.7% (active) with MDA-MB-231 breast; -78.6% (active) in the assay on RXF 393 renal; -60% (active) with SF-268 CNS; -92% (active) in the assay with SF-295 CNS. Further, the growth is -92.9% (active) with SF-539 CNS; 24.1% in the assay with UACC-257 melanoma; -80.6% (active) with M14 melanoma; -85.9% (active) with HCT-15 colon; -84.4% (active) in the assay with HT29 colon; -96.7% (active) in the assay with SNB-75 CNS. Further, the growth in the assay on SNB-19 CNS is -79.2% (active); in the assay with U251 CNS, -87.4% (active); in the assay on PC-3 prostate, -83.2% (active); in the assay with SK-MEL-5 melanoma, 10.6%; in the assay with UACC-62 melanoma, -94.5% (active); in the assay with LOX IMVI melanoma, -91.9% (active). The growth in the assay on SK-MEL-28 melanoma is -78.7% (active); in the assay with SK-MEL-2 melanoma, 89.5%.

As to `CCOc1cc(Cl)c(C(C)NC(=O)c2cccc(OC)c2)cc1OCC` (stereo not given), the growth in the assay on K-562 leukemia was -25.7% (active); with MALME-3M melanoma, -70.4% (active); in the assay with MDA-MB-231 breast, -7.72% (active); with RXF 393 renal, -95.8% (active); in the assay with SF-268 CNS, 11.3%; with SF-295 CNS, 111%. Also, the growth in the assay on SF-539 CNS is 7.13% (active); with UACC-257 melanoma it was -70.3% (active); with M14 melanoma it was -46.4% (active); with HCT-15 colon, 3.34% (active); with HT29 colon it was -39.4% (active); with SNB-75 CNS, 7.33% (active). Moreover, the growth was 84.2% in the assay on SNB-19 CNS; 22.5% in the assay with U251 CNS; 6.15% (active) with PC-3 prostate; -96.8% (active) in the assay on SK-MEL-5 melanoma; -76% (active) with UACC-62 melanoma; -68.9% (active) in the assay on LOX IMVI melanoma. Also, the growth was -44.6% (active) with SK-MEL-28 melanoma and 34.9% in the assay on SK-MEL-2 melanoma.

In the case of `COc1c(B(O)O)cccc1-c1nc2ccc3[nH]ncc3c2c2c1C1CCC2C1` (stereo not given), the growth with K-562 leukemia is 55.6%; in the assay on MALME-3M melanoma, 136%; in the assay on MDA-MB-231 breast, 71.2%; with RXF 393 renal, 28.5%; in the assay on SF-268 CNS it was 67.4%; in the assay on SF-295 CNS, 86%. In addition, the growth in the assay on SF-539 CNS is 28%; in the assay with UACC-257 melanoma, 101%; with M14 melanoma, 84%; with HCT-15 colon, 49.6%; in the assay on HT29 colon, 71.9%; in the assay on SNB-75 CNS, 2.23% (active). For the same compound, the growth is 74% in the assay with SNB-19 CNS; 66.4% in the assay with U251 CNS; 76.9% with PC-3 prostate; 75.7% in the assay on SK-MEL-5 melanoma; 70.3% in the assay on UACC-62 melanoma; 52% with LOX IMVI melanoma. For the same compound, the growth is 104% in the assay on SK-MEL-28 melanoma and 80.8% in the assay with SK-MEL-2 melanoma.

Turning to `Cc1[nH]c2ccccc2c(=O)c1CC=C(Cl)Cl`, the growth is -34.6% (active) in the assay on K-562 leukemia; 82.4% in the assay on MALME-3M melanoma; 34.1% with MDA-MB-231 breast; 63.9% in the assay with RXF 393 renal; 39.6% in the assay on SF-268 CNS; -86.8% (active) with SF-295 CNS. Also, the growth is 58% in the assay with SF-539 CNS; 99.5% with UACC-257 melanoma; 72.7% in the assay with M14 melanoma; 3.43% (active) in the assay on HCT-15 colon; -59.8% (active) in the assay with HT29 colon; 63.1% in the assay on SNB-75 CNS. Besides, the growth is 56.7% in the assay on SNB-19 CNS; 18.9% with U251 CNS; 43.6% with PC-3 prostate; 72.2% with SK-MEL-5 melanoma; 63.9% with UACC-62 melanoma; 3.09% (active) with LOX IMVI melanoma. Besides, the growth is 74.8% in the assay on SK-MEL-28 melanoma and 46.2% in the assay with SK-MEL-2 melanoma.
